IL-2 act – qHTS of IL-2 Activators; IL-2 activation reporter assay, cell-based qHTS; stimulated with anti-CD3/CD4/CD28 beads; in transgenic mouse T cells; activation, % (series mostly up to about 46 µM); 360,000 compounds, 0.065% hits; in the data active means activation above about 50%; inconclusive means mostly about 30% to 49%; further: 0% is about no effect
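First, unstimulated transgenic mouse T cells were exposed to compound for 60 min. Next, anti-CD3/anti-CD4-coated beads with anti-CD28 were added. Finally, after 18 h at 37 degrees C, EGFP and DsRed were imaged.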
Nrf2 block – Nrf2 qHTS screen for inhibitors | A549 ARE-Fluc reporter, luciferase luminescence, 18-24 h | 360,000 compounds, 2.1% hits | Potency, µM (series often up to 46 µM), without a hit: at the highest dose activity change, negative = inhibition, actives largely listed as inhibitors | AID 504444, 2011; further: potency means the concentration at half of the fitted maximal effect; on the % scale 0 is the no-effect control and ±100 the full control effect; nearly all actives have a fitted effect of over 60% in size
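Quantitative HTS in A549 cells stably bearing an antioxidant response element-firefly luciferase construct. Inhibition of Nrf2-driven transcription was scored by luminescence after 18-24 h of compound exposure at 37 °C.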
ClpP mod – qHTS Assay for Activators of ClpP | ATP-dependent Clp protease proteolytic subunit (Bacillus subtilis (strain 168)), P80244 | purified B. subtilis ClpP, FRET peptide cleavage, 20 min | Potency, µM (top dose mostly 57.5 µM), for the others: at the highest dose activity change, negative = active | 340,000 compounds, 1.9% hits; active means well fitted falling curve with a large enough effect; inconclusive means small, poorly fitted or top-dose-only effect; inactive means no such curve, though single readings can be large or run the other way; further: potency means the concentration at half of the fitted maximal effect; the source files actives as falling curves though it sought activators and does not explain the sign; nearly all actives have a fitted effect of over 65% in size
Target sequence (P80244 whole entry, looked up): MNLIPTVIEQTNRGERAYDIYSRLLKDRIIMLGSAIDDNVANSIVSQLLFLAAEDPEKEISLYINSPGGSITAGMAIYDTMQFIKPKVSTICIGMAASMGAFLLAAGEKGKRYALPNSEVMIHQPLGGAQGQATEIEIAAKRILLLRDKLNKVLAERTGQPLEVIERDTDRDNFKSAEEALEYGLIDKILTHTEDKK
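ClpP 10 microg/mL final, pH 8 Tris/KCl buffer with BSA, glycerol, Tween-20; compound pinned in; FRET-FV substrate; RT 20 min; Ex320/Em430; ΔFRET vs ADEP 5.8 microM, DMSO, no enzyme.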
miR-21 act – qHTS Assay for Modulators of miRNAs and/orActivators of miR-21; AID 2288, 2010; HeLa miR-21 FLuc reporter, luciferase, 48 h; Potency, µM (highest dose often 38.3 µM), for the others: top-dose activity change, positive = activation, most hits filed as activators; 340,000 tested, under 10 active;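 further: % of control where 0% means no effect; miR-21 action dims this reporter so a rising signal means less miR-21 action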
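HeLa cells endogenously expressing miR-21, stably carrying CMV-driven firefly luciferase with a downstream miR-21 binding site, 2000 cells/well. Titrations up to approximately 40 uM, 48 hours; luciferase luminescence read.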
Nrf2 ARE act – qHTS of Nrf2 Activators | AREc32 ARE-luciferase reporter (MCF7-derived line), luminescence, 24 h | 410,000 compounds, 0.31% hits | AID 624171, 2012 | Potency, µM (doses to about 46.1 µM), without a hit: top-dose activation, usual class: activators; further: potency means the concentration at half of the fitted maximal effect; % of control where 0% means no effect; nearly all actives have a fitted effect of over 65% in size
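Nrf2 activation is followed as ARE-luciferase induction in the AREc32 line after one day of compound treatment; luminescence is read with Steady-Glo.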
A549 viability – Nrf2 qHTS screen for inhibitors: counterscreen for cytotoxicity; A549 ARE-Fluc cells, CellTiter-Fluor viability, 18-24 h; Potency, µM (titrated, usually from 46 µM), without a hit: at the highest dose activity change, negative = cytotoxicity, actives largely listed as inhibitors; 390,000 compounds, 0.16% hits; AID 504648, 2011; further: potency means the concentration at half of the fitted maximal effect; on the % scale 0 is the no-effect control and ±100 the full control effect
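A549 ARE-Fluc cells in 5% FBS OPTI-MEM, 5000 cells/well, rested 2 h then exposed to compounds in concentration-response for 18-24 h at 37 °C. Viability by CellTiter-Fluor fluorescence (Ex 405/Em 525) after 30 min; luciferase luminescence (BugLite, 15 min, RT) read afterwards.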
Numbers without * were called inactive; ? = inconclusive; . = no result shown. This is a sample that favours compounds with a hit; in the whole collection about 3.7% have one here. Unless noted, the call rests on the fitted dose curve; in most records, active means well fitted curve in the direction sought with a large enough effect; inconclusive means small, poorly fitted or top-dose-only effect, or another doubt; inactive means no such curve, though single readings can be large; an effect the other way counts as inactive or inconclusive.

SMILES	IL-2 act	Nrf2 block	ClpP mod	miR-21 act	Nrf2 ARE act	A549 viability
CCNC(=O)c1cnc2sc(N3CCCCCC3)nn2c1=O	.	?	11µM*	-24%	0%	-1%
Cc1noc(C)c1-c1ccc2ncnc(NCc3cccc(-c4ccccc4)c3)c2c1	.	7.3µM*	.	.	.	-14%
Cc1ccc(C(=O)NCCn2c(N)c(C#N)c3nc4ccccc4nc32)cc1	54*	-25%	22µM*	-7%	0%	16%
CC1(C)Cc2c(C#N)c(N3CCN(C(=O)c4ccccc4Cl)CC3)nc(-c3ccco3)c2CS1	1	.	28µM*	-12%	3%	-8%
O=C(CCSc1nnc2ccc3ccccc3n12)Nc1ccc(F)cc1	-1	-19%	-23%	-6%	2%	-5%
CCC(=O)Nc1sc2c(c1C(=O)Nc1ccccc1C)CCC(C)C2 (centres undefined)	.	.	2%	-4%	0%	4%
COc1ccc(CCNC(=O)c2ccc(N(C)S(=O)(=O)c3ccc(C)cc3)cc2)cc1OC	0	?	1%	8%	2%	-2%
COc1cccc(Cn2cnc3c2c(=O)n(C)c(=O)n3C)c1	.	13µM*	-3%	12%	-1%	-1%
CCOC(=O)c1cnn(-c2nc(-c3ccccc3F)cs2)c1C(F)(F)F	1	2%	35µM*	-24%	0%	-2%
O=C(Nc1ccc2oc(-c3cccnc3)nc2c1)c1ccc(-c2ccccc2)o1	.	13µM*	4%	?	9%	-6%
COc1ccc(CNC(=O)c2cc3c(=O)n(Cc4ccc(OC)cc4)ccc3nc2C)cc1	.	?	108%	15%	0%	-7%
CN(C)c1ccc(-c2nn3c(-c4cccnc4)nnc3s2)cc1	-3	.	-13%	-11%	-1%	-3%
Cc1ccn2c(/C=N/OCc3cccc(F)c3)c(-c3ccc(Cl)cc3)nc2c1	0	13%	25µM*	0%	1%	0%
Nc1nc(-c2ccco2)nn1S(=O)(=O)c1ccccc1	-1	?	.	0%	4%	-10%
CCCOc1ccc(-c2nonc2NC(=O)c2oc3ccc(C)cc3c2C)cc1OCCC	.	-10%	0%	3%	-1%	2%
COC(=O)c1ccc(NC(=O)CSc2nc(C)cc(C)c2C(=O)Nc2ccccc2)cc1	.	-7%	-5%	9%	7%	-12%
CCOCCCn1c(SCC(=O)OCC)nc2c(sc3ccccc32)c1=O	.	.	-5%	0%	-1%	1%
Nc1ccc(O)cc1C(=O)OCC(=O)C12CC3CC(CC(C3)C1)C2	1	.	22µM*	-23%	11%	-8%
COCCNc1nc(-c2cc(F)ccc2C)c2sc(-c3ccccc3)cc2n1	0	.	5%	.	1%	.
CCN(CC)S(=O)(=O)c1cccc(C(=O)Nc2ccccc2C(=O)Nc2ccc(OC)cc2)c1	.	.	-4%	2%	0%	11%
CC(C)CC(=O)Nc1nc2c(s1)CC(C(C)(C)C)CC2 (centres undefined)	.	?	1%	-1%	10%	0%
Cc1ccc(-c2cc(C(=O)Nc3cccnc3)c3ccccc3n2)s1	1	4%	16µM*	1%	2%	-16%
COc1ccc(Cc2nc(C(=O)Nc3ccc(Cl)cc3)cs2)cc1	1	?	-5%	8%	1%	-15%
CC1(C)Cc2nc3oc4c(N(CCO)Cc5ccccc5)ncnc4c3cc2CO1	-1	?	14µM*	-7%	1%	5%
Cc1cc(Cl)ccc1NC(=O)Cn1nnc2sc(-c3ccccc3)cc2c1=O	.	21%	-4%	-3%	5%	1%
CCOc1ccc(CCN2C(=S)N([C@@H](Cc3ccc(O)cc3)CN3CCCC3CN3C(=S)NC[C@@H]3Cc3ccc(O)cc3)C[C@@H]2CC(C)C)cc1 (some centres undefined)	-1	16µM*	-1%	.	-1%	-11%

High-throughput results deposited in PubChem by National Center for Advancing Translational Sciences (NCATS).
